Measurements from PubChem BioAssay AID1851 (National Center for Advancing Translational Sciences (NCATS), 2009).
About 2,600 (16%) of roughly 16,000 compounds were called active. Inconclusive results (about 20%) are left out. Calls follow the shape of the dose curve; as a rule, active = well fitted curve in the direction sought with a large enough effect; inconclusive = small, poorly fitted or top-dose-only effect, or effect the other way; inactive = no such curve, though single readings can be large or run the other way. The list is a sample of the results.

biological target: Cytochrome P450 2D6 (Homo sapiens) (UniProt P10635); assay: Cytochrome panel assay with activity outcomes; conditions: recombinant CYP, pro-luciferin dealkylation, luminescence, p450-cyp2d6; series mostly up to 57.1 µM; activity, negative = inhibition: at the top concentration
Sequence (P10635 whole entry, looked up): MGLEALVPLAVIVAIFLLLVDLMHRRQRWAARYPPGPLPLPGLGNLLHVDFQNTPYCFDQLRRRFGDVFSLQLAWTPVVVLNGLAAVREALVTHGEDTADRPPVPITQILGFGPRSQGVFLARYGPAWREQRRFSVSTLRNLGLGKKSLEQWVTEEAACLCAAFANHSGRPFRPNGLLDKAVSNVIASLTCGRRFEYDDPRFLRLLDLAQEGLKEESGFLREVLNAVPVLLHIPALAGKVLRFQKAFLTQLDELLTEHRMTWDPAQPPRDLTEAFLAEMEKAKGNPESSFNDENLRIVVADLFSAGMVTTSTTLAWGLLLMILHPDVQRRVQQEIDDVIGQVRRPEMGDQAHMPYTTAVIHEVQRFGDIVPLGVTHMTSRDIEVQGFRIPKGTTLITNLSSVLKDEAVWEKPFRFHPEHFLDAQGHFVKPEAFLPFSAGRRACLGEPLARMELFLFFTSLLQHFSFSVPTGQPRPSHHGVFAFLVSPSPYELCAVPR
% is scaled to controls: 0 for no effect and ±100 for the full control effect.

activity, negative = inhibition, inactive:
Cn1cccc1C(=O)N1CCC2(CC1)CN(C(=O)Nc1ccccc1)C2 5.13%
O=C(c1cccc(F)c1)N1CCC2(CC1)CN(c1ccc(-c3ccccc3)cc1)C2 -13.6%
Cn1cccc1C(=O)N1CCC2(CC1)CCN(C(c1ccccc1)c1ccccc1)CC2 -10.5%
CN1CCN(c2ncc3nc(-c4ccccc4)c(=O)n(Cc4cccs4)c3n2)CC1 -5.31%
CN1CCN(c2ncc3nc(CCc4ccccc4)c(=O)n(Cc4ccc(F)cc4)c3n2)CC1 1.52%
O=C(N/C(=C/c1ccco1)C(=O)N1CCCCCC1)c1cccs1 9.59%
Cc1cc(OCC(F)(F)C(F)(F)C(F)(F)C(F)(F)C(F)(F)C(F)F)nc(N)n1 -29.2%
CCCCn1c(SCC(N)=O)nc2ccc(N3CCOCC3)cc2c1=O -18.6%
Cc1ccc(OC(=O)c2oc3ccc(F)cc3c2C)c(C)c1 -23.9%
Cc1ccc(NC(=S)NC(=O)c2c(-c3ccccc3Cl)noc2C)cc1 -5.21%
C[C@@H]1C[C@H]2[C@H]3C[C@@H](F)C4=CC(=O)C=C[C@]4(C)[C@@]3(Cl)[C@@H](O)C[C@@]2(C)[C@@H]1C(=O)COC(=O)C(C)(C)C -3.56% [at 25.6 µM]
Cc1ccc(S(=O)(=O)c2c(C)nn(C(C)(C)C)c2OC(=O)c2cccs2)cc1 -11%
CS/C(N)=N/N=C/c1ccc([N+](=O)[O-])cc1 -28.3%
Cc1cc(C)cc(NC(=O)C/C(N)=N/O)c1 -9.04%
O=C(c1ccccc1NS(=O)(=O)c1cccc([N+](=O)[O-])c1)N1CCOCC1 8.5%
CCOC(=O)Cc1csc(NC(=O)c2c(-c3c(Cl)cccc3Cl)noc2C)n1 -28.7%
CC(=O)c1cc2c(cc1NC(=O)c1c(-c3ccccc3)noc1C)OCO2 -37.3%
CC1(C)CC(=O)C(CCCN2C(=O)c3ccccc3C2=O)C(=O)C1 -4.76%
CCN(CC)c1ncnc2c1sc1nc(C)cc(C)c12 -9.59%
O=C(O)c1nn(-c2ccc(Cl)cc2)c2c1C(=O)c1ccccc1C2=O -7.18% [at 11.4 µM]
O=C(CSc1nncn1-c1ccccc1)Nc1ccc(N2CCOCC2)cc1 -25.8%
COC(=O)C/C=C\[C@H](C)[C@@H](OC)c1ccccc1Br 12.6% [at 11.4 µM]
COc1cc(N2CCOCC2)ncn1 48.9%
Cc1cc(C)c(C)c(S(=O)(=O)ON2C(=O)c3ccccc3C2=O)c1C -29.2%
CCOC(=O)C1=C(N)Oc2ccc(Br)cc2[C@@H]1[C@@H](C#N)C(=O)OCC -1.13%
CCCCNS(=O)(=O)c1ccc(OC)c(Cl)c1Cl -2.36%
N#C[C@@H](N=Nc1ccccc1C(=O)O)C(N)=O -0.182% [at 11.4 µM]
O=C(Nc1ccc2ncccc2c1)Nc1ccc2ncccc2c1 -10.5% [at 11.4 µM]
CCN(CC)c1ccc(SS(=O)(=O)O)cc1 -13%
COC(=O)[C@@]1(Cc2ccc(OC)cc2)[C@@H]2C(=CC(=O)[C@H]2CC(=O)C(=O)N(C)C)CN1C(=O)c1ccccc1 -6.49%
N#Cc1cccc(-c2nc(Nc3ccncc3)c3ccccc3n2)c1 -7.94%
c1cncc(CNc2cc(-c3ccoc3)ncn2)c1 -8.57%
O=C1c2ccccc2C(=O)N1CCSC(=S)N1CCOCC1 14.7%
Cc1ccc(C)c(CN2C(=O)C3CCCN3c3ccc(C#N)cc32)c1 (configuration not stated) -24.5%
O=C(Nc1cccc([N+](=O)[O-])c1)c1ccc(CSc2ccccc2)cc1 -4.86%
COC(=O)c1cc(-c2ccccc2)sc1NC(=O)CN1C(=O)c2ccccc2C1=O -10.5%
O=C(CCNC(=O)Cn1cnc2ccccc2c1=O)NCC1COc2ccccc2O1 (configuration not stated) 16.6%
CCn1c(CC(=O)Nc2ccc(C)cc2)nnc1SCC(=O)Nc1nc(C)cs1 -7.36%
CC(C)n1c(N2CCN(C(=O)Nc3ccccc3)CC2)nc2ccccc21 -28.3%
Cn1c(-c2ccc(CN3CCCCC3)o2)nc2ccccc21 -28.7%
O=S(=O)(c1ccccc1)N1CCC2(CCN(Cc3ccccc3)CC2)CC1 -2.12%
CC(=O)Nc1ccc(NC(=O)CSc2ncnn2-c2ccccc2)cc1 -21.7%

AC50, inactive:
CC(C)Oc1ccc2ccccc2c1C=O
COC(=O)N1CCC2(CCCN(C(=O)Nc3ccc(OC)cc3)C2)CC1

AC50, active:
N#C/C(=C/c1ccc(N2CCCC2)c([N+](=O)[O-])c1)c1nc2ccccc2[nH]1 0.2 µM
N[C@H](C(=O)O)[C@@H]1[C@@H](C(=O)O)C1(F)F 0.1 µM
Cn1cc([N+](=O)[O-])c(C(=O)Nc2cc(Oc3cccnc3)cc([N+](=O)[O-])c2)n1 12.6 µM
CN(C)c1ccc(-c2nc(N(C)C)c3ccccc3n2)cc1 7.94 µM
CNc1nc(-c2ccc(N(C)C)cc2)nc2ccccc12 12.6 µM
O=C(Nc1ccc(Oc2ccccc2)cc1)C1CCN(c2c3c(nc4ncnn24)CCC3)CC1 12.6 µM
NNC(=O)CCc1ccc2ccc3ccccc3c2c1 1.58 µM
c1nc(N2CCNCC2)c2cc(-c3ccc4c(c3)OCO4)ccc2n1 2.51 µM
